Compound activity: PubChem BioAssay, National Center for Advancing Translational Sciences (NCATS)
IL-1B inflam inh: inflammasome signaling inhibition, IL-1 beta readout; THP-1 LPS/ATP IL-1B secretion, AlphaLISA, 16 h; active compounds read low; activity change, % at 57.5 µM; 360,000 tested, 4.7% active; AID 743279; in the data active = activity change below about -50%; inconclusive = mostly about -30% to -49%; also: % is scaled to controls: 0 for no effect and ±100 for the full control effect
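THP-1 cells pretreated 1 hr with compounds (up to 57.5 uM final), then stimulated with LPS (250 ng/mL final) plus ATP (1.25 mM final); secreted IL-1B measured by AlphaLISA after 16 hr, decreased signal indicating inhibition.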
USP2a inh: USP2a (human) protease inhibition; USP2 core, Ub-CHOP2 coupled fluorogenic reporter, 485/531; AID 463254; O75604; 330,000 tested, 0.01% active; Potency, µM (highest dose often 38.3 µM), inactives show at the top dose activity change, negative = inhibition, hits mostly inhibitors;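 also: potency is read from the fitted curve at half-maximal effect; plate controls were DMSO wells for no effect and full inhibition by NEM control for full effect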
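USP2 core (10nM final) preincubated 30min RT with compound in 20mM Tris-HCl pH 8.0, 2mM CaCl2, 2mM beta-mercaptoethanol, 0.05% CHAPS; 25nM Ub-CHOP2 plus 25nM reporter substrate added, fluorescence (Ex485/Em531) read after 60min.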
USP1 inh: blocks the human USP1/UAF1 deubiquitinase complex; O94782; recombinant USP1/UAF1, Ub-Rhodamine cleavage fluorescence; Potency, µM (top dose mostly 57.1 µM), inactives show at the top dose activity change, negative = inhibition, most hits filed as inhibitors; 390,000 tested, 0.23% active; AID 743255; also: potency is read from the fitted curve at half-maximal effect; % is scaled to controls: 0 for no effect and ±100 for the full control effect; nearly all actives have a fitted effect of over 60% in size
Target sequence (O94782 whole entry, looked up): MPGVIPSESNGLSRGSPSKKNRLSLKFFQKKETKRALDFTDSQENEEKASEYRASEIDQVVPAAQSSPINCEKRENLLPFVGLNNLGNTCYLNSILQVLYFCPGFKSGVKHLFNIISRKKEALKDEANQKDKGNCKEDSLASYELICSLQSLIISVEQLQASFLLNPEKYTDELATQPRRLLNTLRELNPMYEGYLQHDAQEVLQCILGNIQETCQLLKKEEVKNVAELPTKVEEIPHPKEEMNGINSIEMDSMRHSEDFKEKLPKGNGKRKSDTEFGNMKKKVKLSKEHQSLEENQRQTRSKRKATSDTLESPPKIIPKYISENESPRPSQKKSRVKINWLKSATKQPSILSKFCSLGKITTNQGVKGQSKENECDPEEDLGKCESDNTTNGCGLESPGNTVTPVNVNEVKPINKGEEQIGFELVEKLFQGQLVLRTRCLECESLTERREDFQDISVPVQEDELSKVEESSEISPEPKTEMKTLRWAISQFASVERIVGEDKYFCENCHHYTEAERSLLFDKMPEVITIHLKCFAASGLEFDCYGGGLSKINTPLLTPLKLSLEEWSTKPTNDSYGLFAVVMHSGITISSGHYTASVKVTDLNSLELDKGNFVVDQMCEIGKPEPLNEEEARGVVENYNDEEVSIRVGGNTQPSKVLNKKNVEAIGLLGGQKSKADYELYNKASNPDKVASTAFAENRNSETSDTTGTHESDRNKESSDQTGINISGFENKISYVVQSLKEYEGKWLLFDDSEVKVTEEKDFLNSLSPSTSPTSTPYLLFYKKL
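In this screen, compounds sit with the deubiquitinase complex (1nM) for 15 min at room temperature before Ub-Rho is added at 150nM final. Fluorescence rise is then followed for 6 reads every 60 seconds.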
S2 tox: viability counter-screen for ATXN expression inhibitors; 400,000 tested, 0.49% active; S2 cells (HEK-293 line with an ATXN2-luciferase reporter) viability, CellTiter-Fluor protease fluorescence, 24 h; Potency, µM (highest dose often 56.7 µM), actives largely listed as cytotoxic; also: potency is read from the fitted curve at half-maximal effect; nearly all actives have a fitted effect of over 40% in size
ATXN2 expr inh: reduces ATXN2 reporter expression in HEK-293 cells; HEK-293 ATXN2-luciferase reporter, luminescence, 24 h; Potency, µM (doses to about 57 µM), inactives show at the top dose activity change, negative = inhibition, actives largely listed as inhibitors; 360,000 tested, 0.72% active; also: potency is read from the fitted curve at half-maximal effect; % is scaled to controls: 0 for no effect and ±100 for the full control effect; nearly all actives have a fitted effect of over 55% in size
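qHTS (up to 57 uM final) was run with 24 h compound exposure of reporter cells at 37 °C. Each well was multiplexed: SteadyGlo luminescence measured ATXN2-luciferase expression after a fluorogenic Gly-Phe-AFC viability readout (25 uM final).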
Starred values were filed as active, the others as inactive; i = inactive; ? = inconclusive; . = not tested or not shown; [ ] = dose if it differs, or a comment. Rows were chosen to be rich in hits. Some 4.8% of all compounds tested hit in one or more screens of this group. Unless noted, calls follow the shape of the dose curve; as a rule, active = well fitted curve in the direction sought with a large enough effect; inconclusive = small, poorly fitted or top-dose-only effect, or another doubt; inactive = no such curve, though single readings can be large; an effect the other way counts as inactive or inconclusive.

SMILES	IL-1B inflam inh	USP2a inh	USP1 inh	S2 tox	ATXN2 expr inh
CCN(Cc1ccc(Cl)nc1)/C(=C/[N+](=O)[O-])NC	.	.	.	i	12%
C[N+]1=C(/C=C/Nc2ccccc2)C(C)(C)c2ccccc21	-81*	2%	1%	i	-19%
COC1C(O)C(C)OC(OC2CCC3(C)C(CCC4C3C(O)CC3(C)C(C5=CC(=O)OC5)CCC43O)C2)C1O (centres undefined)	0	.	2%	?	0.4µM*
CCOC(=O)C1(CCc2ccccc2)CCN(Cc2cccc3c2OCO3)CC1	-85*	-11%	-11%	i	-27%
CCOC(=O)[C@]12Cc3cc(OC)ccc3[C@H]1N(CC(=O)OC)C(=O)c1ccccc12	32	.	.	?	15%
Cc1ccc(C)c(CN2C(=O)c3ccccc3S(=O)(=O)c3ccc(C(=O)N4CCCCCC4)cc32)c1	.	.	40%	.	.
CCOC(=O)c1ccccc1OC(=O)NNc1ccccc1	0	.	?	?	?
CCOc1cc2c(cc1OCC)-n1cccc1C(c1c(O)cccc1OC)NC2 (centres undefined)	-68*	3%	-17%	i	-32%
Oc1ccccc1-[n+]1c(-c2ccccc2)cc(-c2ccccc2)cc1-c1ccccc1	?	0%	?	?	?
COc1ccc(NC(=O)c2ccco2)cc1NC(=O)COc1cc(C)cc(C)c1	.	.	-10%	?	-19%
CN(C)c1ccc(/C=C/C=C2/C(=O)NC(=O)N(c3ccccc3)C2=O)cc1	-107*	0%	-26%	.	?
O=c1[nH]c2ccccc2n1C1CCN(C(c2ccccc2OC(F)(F)F)c2nnnn2Cc2ccccc2)CC1 (centres undefined)	-16	.	.	10µM*	18µM*
CCOC(=O)c1c(N)n(CCCOC(=O)c2ccco2)c2nc3ccccc3nc12	135	0%	-19%	i	?
Cc1sc2c(c1C)C(c1ccc(Cl)cc1)=N[C@@H](CC(=O)OC(C)(C)C)c1nnc(C)n1-2	.	.	.	.	10%
Cc1ccc(S(=O)(=O)N2CCCCC2)cc1NC(=O)CSc1ncnc2ccccc12	-97*	1%	-13%	?	?
COc1cccc(C2CC3C(=O)C=CC2N3Cc2ccccc2)c1 (centres undefined)	?	-2%	-22%	i	?
COc1cccc(CSc2nc(-c3ccccc3OC)nc3c2Cc2c(CO)cnc(C)c2O3)c1	.	.	-18%	?	?
Cc1nc(-c2cccc(NC(=O)c3ccc(Cl)c(S(=O)(=O)N4CCCC4)c3)c2)cs1	-15	.	?	?	.
NC(=O)c1c(Br)n(C2OC(CO)C(O)C2O)c2ncnc(N)c12 (centres undefined)	-76*	.	2%	?	21µM*
CN(Cc1ccccc1)C(=O)c1ccc(NC(=O)C2CCN(C(=O)OC(C)(C)C)CC2)cc1	46	6%	-6%	?	25µM*
C=C1C(=O)O[C@@H]2C[C@@H](C)[C@@H]3C=CC(=O)[C@@]3(C)[C@@H](OC(=O)CC(=O)O[C@H]3[C@@H]4C(=C)C(=O)O[C@@H]4C[C@@H](C)[C@@H]4C=CC(=O)[C@]43C)[C@H]12	0	6%	?	.	0.32µM*
O=C1NC(=S)N(c2ccc(F)cc2)C(=O)/C1=C\c1ccoc1	30	2%	28µM*	.	-24%
NC(=O)c1ccc(N=Nc2c(O)[nH]c(=O)[nH]c2=O)cc1	.	1%	.	.	.
CC[C@@]1(O)C(=O)OCc2c1cc1n(c2=O)Cc2cc3c(N)cccc3nc2-1	-112*	5%	?	?	-10%
O=C1NC(=O)N(Cc2ccccc2Cl)C(=O)/C1=C/c1cccs1	?	0%	-28%	?	.
SMILES	IL-1B inflam inh	USP2a inh	USP1 inh	S2 tox	ATXN2 expr inh
COC1C(O)C(C)OC(OC2C(Oc3cccc4c(O)c5c(=O)oc6ccc(C)c7c(=O)oc(c34)c5c67)OC(C)C(O)C2O)C1O (centres undefined)	-100*	.	-21%	i	10µM*
O=C1CN2CCOC2(c2ccccc2Cl)c2cc(Cl)ccc2N1 (centres undefined)	.	.	.	i	5%
CCOc1cc2c(cc1OCC)-n1cccc1C(c1ccccc1O)NC2 (centres undefined)	-4	-12%	-11%	i	-23%
Cc1ccccc1N1C(=O)NC(=O)/C(=C\c2cnn(-c3ccccc3)c2)C1=O	-96*	0%	-18%	?	-36%
COCC(=O)N(c1c(C)cccc1C)C(C)C(=O)OC (centres undefined)	.	.	.	i	2%
CCOC(=O)NC(C)(C)Cc1ccc(Cl)cc1	.	.	.	i	0%
O=C1/C(=C/c2cc([N+](=O)[O-])ccc2Cl)N2CCC1CC2	-19	1%	-1%	i	-11%
O=C1NCN(c2ccccc2)C12CCN(C(c1cccc3ccccc13)c1nnnn1C1CCCC1)CC2 (centres undefined)	-62*	.	.	?	-35%
CC(C)CCOP(=O)(c1ccc(N(C)C)cc1)C(O)c1ccc(Cl)cc1Cl (centres undefined)	-88*	-1%	-7%	?	0%
CCN(CC)S(=O)(=O)c1cc(NC(=O)C(C)N2CC=C(c3ccccc3)CC2)ccc1C (centres undefined)	-58*	0%	-23%	i	-34%
COc1ccc([C@H]2CC(=O)C=C(c3ccc4c5c(cccc35)CC4)C2)cc1	-7	3%	?	i	12%
COc1cc2cc(c1Cl)N(C)C(=O)C[C@H](OC(=O)C(C)C)[C@]1(C)O[C@H]1[C@H](C)[C@@H]1C[C@@](O)(NC(=O)O1)[C@H](OC)C=CC=C(C)C2	.	.	.	.	-28%
COc1ccc(OC)c(N2C(=O)/C(=C/c3ccco3)C(=O)NC2=S)c1	15	?	16µM*	i	-12%
COc1cc(C2c3cc4c(cc3CC3COC(=O)C32)OCO4)cc(OC)c1OC (centres undefined)	46	0%	12%	?	-3%
CCCCC[C@@H](O)C1C(=O)OC(C)[C@H](O)/C=C/C=C/C=C/C=C/C=C(\C)C(O)C(O)C(O)C[C@H](O)C[C@H](O)C[C@H](O)C[C@H](O)C[C@@H]1O (some centres undefined)	.	.	.	i	.
Cc1ccccc1OCC(=O)Nc1ccccc1C(=O)OCc1cc(=O)n2nc(C3CC3)sc2n1	.	.	?	i	-1%
COc1ccc(-n2nnnc2C(c2cccs2)N2CCC3(CC2)C(=O)NCN3c2ccccc2)cc1 (centres undefined)	-57*	.	.	?	?
